Sampled rows, rich in hits. Any-hit rate of the full collection: about 9.2%.
NPC1 prom act = activates the NPC1 promoter. Potency, µM (doses to about 9.22 µM), hits mostly activators. 320,000 compounds, 2.4% hits. Huh7 NPC1 promoter luciferase reporter, 24 h. AID 485313; note: nearly all actives have a fitted effect of over 60% in size
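Huh7 reporter cells (NPC1 promoter driving luciferase) are dosed with compound for 24 h at 37 °C, 5% CO2; luciferase detection reagent is then added and luminescence measured after 10 min at ambient temperature.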
ELG1 repair inh = inhibitors of ELG1-dependent DNA repair in HEK293T cells. Potency, µM (series often up to 46.1 µM), usual class: inhibitors. 330,000 compounds, 2.3% hits. AID 504467. HEK293T ELG1-luciferase reporter, luminescence, 16 h; DNA damage induced by 5-fluorouridine; note: nearly all actives have a fitted effect of over 55% in size
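Quantitative HTS, concentration-response format. 2,000 cells/well co-treated with 5-fluorouridine and compound, 16 hr in 5% CO2 at 37 °C; ONE-Glo luminescence read after 30 min.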
FLuc counter = firefly luciferase modulation, counter-screen for miR-21 project. Potency, µM (top dose mostly 57.5 µM), usual class: inhibitors. P08659. purified FLuc, Km substrates, luminescence inhibition. 360,000 compounds, 6.9% hits; note: nearly all actives have a fitted effect of over 55% in size
Target sequence (P08659 whole entry, looked up): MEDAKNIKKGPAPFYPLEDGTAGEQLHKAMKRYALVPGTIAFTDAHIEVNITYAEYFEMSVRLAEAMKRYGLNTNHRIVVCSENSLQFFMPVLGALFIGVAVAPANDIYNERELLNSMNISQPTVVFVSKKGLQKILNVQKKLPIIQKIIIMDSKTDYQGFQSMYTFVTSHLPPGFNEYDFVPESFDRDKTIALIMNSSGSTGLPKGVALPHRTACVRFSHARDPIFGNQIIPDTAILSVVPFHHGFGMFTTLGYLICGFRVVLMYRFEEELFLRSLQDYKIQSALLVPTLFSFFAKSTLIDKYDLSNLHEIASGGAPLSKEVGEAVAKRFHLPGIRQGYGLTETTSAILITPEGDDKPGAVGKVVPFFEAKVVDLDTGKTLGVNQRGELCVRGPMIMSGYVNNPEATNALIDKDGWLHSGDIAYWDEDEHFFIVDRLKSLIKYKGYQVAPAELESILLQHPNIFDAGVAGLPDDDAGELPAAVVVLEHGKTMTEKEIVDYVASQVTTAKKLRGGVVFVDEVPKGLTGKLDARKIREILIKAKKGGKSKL
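Purified P. pyralis luciferase, 10 nM final, with Km-level 10 uM D-luciferin and 10 uM ATP in 50 mM Tris acetate pH 7.5, 10 mM Mg acetate, 0.01% Tween-20, 0.05% BSA; 6-point qHTS titration about 60 µM downward; luminescence read.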
ELG1 genotox = inducers of genotoxicity in HEK293T ELG1-luciferase cells | AID 504466 | 330,000 compounds, 1.3% hits | Potency, µM (doses to about 46 µM), most hits filed as activators | HEK293T ELG1-luciferase reporter, luminescence, 16 h; note: nearly all actives have a fitted effect of over 60% in size
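Screening used a luciferase reporter fused to human ELG1 in HEK293T cells. Luminescence was read on a CCD plate imager after 16 hr exposure and 30 min ONE-Glo incubation.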
SMN2 splice enh = SMN2 splice variant enhancement. AID 1458. Potency, µM (series often up to 46.1 µM), usual class: activators. HEK293 SMN2-luciferase splicing reporter, luminescence, 30-36 h. 210,000 compounds, 2.8% hits; note: nearly all actives have a fitted effect of over 55% in size
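qHTS luciferase splicing reporter: luminescence rises when SMN2 exon 7 is included in transfected HEK293 cells. Compound exposure lasted 30-36 h at 37C, with 4.5 mM final sodium butyrate as control, followed by a ONE-Glo read.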
Rab9 prom act = Rab9 promoter activation | Huh7 Rab9 promoter-luciferase reporter, luminescence, 24 h | 320,000 compounds, 2.8% hits | Potency, µM (titrated, usually from 9.22 µM), actives largely listed as activators | AID 485297; note: nearly all actives have a fitted effect of over 60% in size
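Promoter activation is measured as luciferase luminescence in Huh7 cells stably transfected with a Rab9 promoter–luciferase construct, following 24 h compound exposure at 37 °C and 10 min reagent incubation at ambient temperature.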
A number is an active result; i = inactive; ? = inconclusive; nt = no result given; [ ] = dose if it differs, or a comment. Calls come from the whole dose curve; as a rule, active = well fitted curve in the direction sought with a large enough effect; inconclusive = small, poorly fitted or top-dose-only effect, or another doubt; inactive = no such curve, though single readings can be large; an effect the other way counts as inactive or inconclusive.

SMILES | NPC1 prom act | ELG1 repair inh | FLuc counter | ELG1 genotox | SMN2 splice enh | Rab9 prom act
Nc1ccc2oc(-c3ccccc3Cl)cc(=O)c2c1O | 3.2µM | ? | 6.7µM | 16µM | 11µM | 4µM
CCCc1ccc2oc(C(=O)NCc3nnc(C)o3)c(C)c2c1 | 2µM | ? | 9.53µM | 9.2µM | nt | 2.82µM
CCOc1ccc(N=Nc2c(C)[nH]n(-c3ccccc3)c2=O)cc1 | i | i | ? | i | nt | i
COc1ccc2c(C)c(C(=O)N3CCN(Cc4ccccc4)CC3)oc2c1 | i | ? | i | i | nt | i
O=c1cc(-c2ccccc2O)oc2cc(O)ccc12 | nt | nt | nt | nt | 25µM | nt
Fc1cccc(CSc2ccc(-c3ccco3)nn2)c1 | ? | ? | 12µM | ? | ? | ?
CN1CCN(/N=C/c2ccc(-c3ccccc3)cc2)CC1 | 3.5µM | ? | 19µM | i | ? | ?
CC(C)CN=CC1=C(O)c2ccccc2C1=O | 1.8µM | ? | 12µM | ? | nt | 1µM
COc1ccc(OC)c(NC(=O)CCNC(=O)c2ccco2)c1 | i | i | i | i | nt | i
O=C(N/N=C1\CCc2ccccc21)c1ccccc1O | 0.631µM | ? | 1.69µM | ? | 1.12µM | 0.794µM
Cc1nn(-c2ccccc2)c(N)c1N=Nc1ccccc1 | 2.8µM | ? | 6.7µM | ? | 13µM | 2µM
CCN(CC)S(=O)(=O)c1ccc(N2CCOCC2)c(NC(=O)COc2ccc(C#N)cc2)c1 | i | i | 15µM | i | nt | i
CSc1ccc(/C=C/C(=O)NC(=O)c2ccccc2O)cc1 | ? | ? | 0.601µM | 9.2µM | 25.1µM | 2.51µM
CCCc1nc2ccc(NC(C)=O)cc2c(=O)n1Cc1ccccc1Cl | i | i | i | i | nt | i
CCN(CC)c1ccc(/C=N/NC(=O)c2ccccn2)cc1 | 0.45µM | ? | 2.4µM | ? | nt | 0.71µM
Cc1cc(NS(=O)(=O)c2ccc(NC(=O)/C=C/c3ccccc3Cl)cc2)no1 | i | i | 8.49µM | i | nt | i
CCOC(=O)c1cc2cc3ccccc3cc2[nH]1 | 2.2µM | ? | ? | ? | 3.2µM | 2.5µM
CCOC(=O)C1CCC(CN(Cc2ccc(OC)cc2)S(=O)(=O)c2ccc(F)c(C(=O)Nc3ccc(C)c(C)c3)c2)CC1 (centres undefined) | nt | nt | i | nt | nt | nt
COc1ccc(CNc2cc(NCCCO)c([N+](=O)[O-])c3nonc23)cc1 | i | 21µM | i | i | i | i
O=C1/C(=C/c2ccncc2)CCC/C1=C\c1ccncc1 | i | ? | i | i | i | i
CC1CN(c2nc(-c3ccccc3)nc3ccccc23)CC(C)O1 (centres undefined) | i | 13µM | i | i | i | i
COc1ccc(-n2ccn(CC(=O)NCc3ccc(C)cc3)c(=O)c2=O)cc1OC | nt | nt | i | nt | nt | nt
O=C(O)c1ccc(N=c2oc3cc(O)ccc3cc2C(=O)NCc2ccccc2)cc1 | i | ? | ? | i | i | i
CCC1(c2ccccc2)NC(=O)N(CC(=O)Nc2cc(S(=O)(=O)N3CCCCCC3)ccc2OC)C1=O (centres undefined) | i | ? | i | i | nt | i
Cn1c(OCc2ccc3c(c2)OCO3)nc2c1c(=O)n(Cc1ccc(Cl)c(Cl)c1)c(=O)n2C | i | i | i | i | i | i
SMILES | NPC1 prom act | ELG1 repair inh | FLuc counter | ELG1 genotox | SMN2 splice enh | Rab9 prom act
COc1ccc(C2C(C(N)=O)=C(C)Nc3nc(-c4cccc(Cl)c4)nn32)cc1OC (centres undefined) | i | i | i | ? | 18µM | i
O=C(NC(=S)Nc1nc2c(ccc3ccccc32)s1)c1cccs1 | i | i | i | i | i | i
CC(=O)c1ccc(CCCCCCCCCC(=O)O)s1 | i | i | ? | i | i | i
CCn1c(SCC(=O)Nc2ccccc2C)nc2nc3c(cc2c1=O)COC(C)(C)C3 | i | 13µM | i | i | nt | i
Cc1cccc(/C(N)=N/OC(=O)CCC2CCCCC2)c1 | i | ? | 6µM | ? | i | i
Cc1ccc(-c2csc(Nc3ccccn3)n2)cc1 | 0.71µM | ? | 0.6µM | 0.82µM | nt | 1µM
Nc1ccc(-c2nc3ncccc3o2)c(Cl)c1 | 2µM | ? | 4.8µM | 10µM | 13µM | 3.2µM
N#Cc1c(NC(=O)CSc2nc(N)cc(=O)[nH]2)sc2c1CCCCCC2 | i | ? | i | i | i | i
C=CCOc1ccc(/C=C/C(=O)OCC(=O)N2CCN(C(C)=O)CC2)cc1 | nt | i | nt | i | nt | nt
Cc1cnc(C(=O)OCC(=O)Nc2cc(Cl)ccc2C#N)cn1 | nt | i | nt | i | nt | nt
CCn1c(=O)n(CC)c2cc(N3CCCC3)c(NC(=O)c3cccc(OC)c3)cc21 | i | ? | i | i | nt | i
COc1ccccc1CNc1ccc(-c2nc(-c3cccnc3)no2)cc1[N+](=O)[O-] | nt | nt | i | nt | nt | nt
Cc1ccc2c(c1)-c1nc(-c3ccc(Cl)cc3)cc(-c3coc4ccccc4c3=O)c1CO2 | nt | nt | i | nt | i | nt
O=C(CCNC(=O)c1ccccc1Cl)Nc1cccc(S(=O)(=O)N2CCOCC2)c1 | i | i | i | i | nt | i
CCc1cccc(NC(=O)c2sc3nc4n(c(=O)c3c2C)CCC4)c1 | 2µM | ? | 17µM | ? | nt | 2.8µM
COc1cccc(S(=O)(=O)NCc2ccc(C(=O)Nc3cccc(Cl)c3)cc2)c1 | i | 18µM | i | i | i | i
O=C(Cc1ccc(Cl)cc1)Nc1ccccc1C(=O)Nc1ccc(C(=O)O)cc1 | i | ? | i | i | i | i
O=C(/C=C/c1ccccc1O)c1ccc(Cl)cc1 | i | i | 3.4µM | i | nt | i
